# Laboratory results: PubChem BioAssay (EPA / NIEHS)
# Results filed as inconclusive are left out. Active and inactive are the calls of the source. The calls were made as follows, unless noted: active = hit-call score of the fitted dose curve at least 0.9, where 1 is the maximum; inactive = score below 0.9.
# Key:
# [1] = ATG_CRE_CIS: Attagene CIS-FACTORIAL HepG2 Assay for human cAMP Responsive Element (CRE) binding protein 3 (AID 2282926); conditions: HepG2 CRE cis-reporter, Attagene multiplexed mRNA; actives raise or lower the signal
# Summary of the method: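 Transfected HepG2 were treated for 24 hours, then RNA was extracted and reporter cDNA amplified with sequence-specific primers. Labelled fragments were separated by capillary electrophoresis, and the CRE signal was fitted bidirectionally with DMSO as baseline.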
# [2] = biological target: Transcription factor E2F1 (Homo sapiens) (UniProt Q01094); experiment: ATG_E2F_CIS: Attagene CIS-FACTORIAL HepG2 Assay for human E2F Transcription Factor 1 (AID 2282935); conditions: HepG2 Attagene cis-reporter, E2F reporter RNA transcripts; actives raise or lower the signal
# Sequence of Transcription factor E2F1 (Homo sapiens) (Q01094 whole entry, looked up): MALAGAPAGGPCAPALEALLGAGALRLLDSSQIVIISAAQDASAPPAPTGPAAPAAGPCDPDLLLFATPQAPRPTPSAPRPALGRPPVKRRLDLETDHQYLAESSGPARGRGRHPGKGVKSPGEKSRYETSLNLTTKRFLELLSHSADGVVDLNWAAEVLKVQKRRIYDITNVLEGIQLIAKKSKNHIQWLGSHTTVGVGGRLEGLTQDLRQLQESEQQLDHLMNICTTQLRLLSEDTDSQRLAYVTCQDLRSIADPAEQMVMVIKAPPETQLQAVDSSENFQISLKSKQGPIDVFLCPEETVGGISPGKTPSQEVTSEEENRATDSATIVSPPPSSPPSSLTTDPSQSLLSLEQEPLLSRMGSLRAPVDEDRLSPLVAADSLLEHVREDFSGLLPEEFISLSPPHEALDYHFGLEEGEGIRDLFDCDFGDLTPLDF
# Summary of the method: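 Cis-element reporter mRNA induction in transiently transfected HepG2, 24 h exposure. Activity fitted in both directions relative to DMSO negative control.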
# [3] = ATG_M_19_CIS: Attagene CIS-FACTORIAL HepG2 Assay for M19 Transcription Factor (Internal Marker) (AID 2282939); conditions: HepG2 Attagene CIS-FACTORIAL M19 internal marker reporter; actives raise or lower the signal
# Summary of the method: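 Signals come from fluorescence of labelled reporter-specific PCR fragments resolved by capillary electrophoresis, following 24 h treatment of HepG2 cells transfected with cis-promoter reporter units; activity was fitted in both directions relative to DMSO.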
# [4] = biological target: Hypoxia-inducible factor 1-alpha (Homo sapiens) (UniProt Q16665); experiment: ATG_HIF1a_CIS: Attagene CIS-FACTORIAL HepG2 Assay for human Hypoxia Inducible Factor 1 (HIF1A) (AID 2282951); conditions: HepG2 Attagene cis-factorial HIF1a reporter transcription; actives raise or lower the signal
# Sequence of Hypoxia-inducible factor 1-alpha (Homo sapiens) (Q16665 whole entry, looked up): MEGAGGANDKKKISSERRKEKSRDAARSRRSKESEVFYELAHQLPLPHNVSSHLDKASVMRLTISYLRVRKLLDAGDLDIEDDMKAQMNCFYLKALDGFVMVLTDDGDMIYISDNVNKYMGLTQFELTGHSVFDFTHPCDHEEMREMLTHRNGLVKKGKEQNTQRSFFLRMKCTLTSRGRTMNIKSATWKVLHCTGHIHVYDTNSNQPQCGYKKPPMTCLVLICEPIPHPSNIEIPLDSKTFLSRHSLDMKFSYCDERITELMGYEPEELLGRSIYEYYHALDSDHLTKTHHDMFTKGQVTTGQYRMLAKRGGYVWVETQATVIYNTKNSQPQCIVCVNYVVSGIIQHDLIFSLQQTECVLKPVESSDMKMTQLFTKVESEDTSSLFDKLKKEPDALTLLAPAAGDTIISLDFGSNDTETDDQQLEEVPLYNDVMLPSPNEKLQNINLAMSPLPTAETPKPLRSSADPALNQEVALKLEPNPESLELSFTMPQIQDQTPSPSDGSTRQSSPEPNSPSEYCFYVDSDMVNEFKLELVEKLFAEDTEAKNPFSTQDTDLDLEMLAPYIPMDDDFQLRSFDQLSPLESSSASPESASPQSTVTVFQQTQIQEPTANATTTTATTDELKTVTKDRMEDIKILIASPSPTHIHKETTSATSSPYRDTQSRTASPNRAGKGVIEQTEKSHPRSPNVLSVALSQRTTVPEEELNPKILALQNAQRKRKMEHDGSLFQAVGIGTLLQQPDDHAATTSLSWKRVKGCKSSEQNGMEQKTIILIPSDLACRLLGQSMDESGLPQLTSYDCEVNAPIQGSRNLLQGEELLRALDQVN
# Summary of the method: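 RT-PCR/capillary electrophoresis fluorescence readout of reporter transcripts from endogenous-TF-driven cis elements in transfected HepG2 cells, 24 h exposure; activity fitted in both directions against DMSO controls.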
# [5] = biological target: Heat shock factor protein 1 (Homo sapiens) (UniProt Q00613); experiment: ATG_HSE_CIS: Attagene CIS-FACTORIAL HepG2 Assay for human Heat Shock Transcription Factor 1 (HSE) (AID 2282953); conditions: HepG2 HSE cis-reporter, Attagene RNA transcription; actives raise or lower the signal
# Sequence of Heat shock factor protein 1 (Homo sapiens) (Q00613 whole entry, looked up, the tested form may be a part): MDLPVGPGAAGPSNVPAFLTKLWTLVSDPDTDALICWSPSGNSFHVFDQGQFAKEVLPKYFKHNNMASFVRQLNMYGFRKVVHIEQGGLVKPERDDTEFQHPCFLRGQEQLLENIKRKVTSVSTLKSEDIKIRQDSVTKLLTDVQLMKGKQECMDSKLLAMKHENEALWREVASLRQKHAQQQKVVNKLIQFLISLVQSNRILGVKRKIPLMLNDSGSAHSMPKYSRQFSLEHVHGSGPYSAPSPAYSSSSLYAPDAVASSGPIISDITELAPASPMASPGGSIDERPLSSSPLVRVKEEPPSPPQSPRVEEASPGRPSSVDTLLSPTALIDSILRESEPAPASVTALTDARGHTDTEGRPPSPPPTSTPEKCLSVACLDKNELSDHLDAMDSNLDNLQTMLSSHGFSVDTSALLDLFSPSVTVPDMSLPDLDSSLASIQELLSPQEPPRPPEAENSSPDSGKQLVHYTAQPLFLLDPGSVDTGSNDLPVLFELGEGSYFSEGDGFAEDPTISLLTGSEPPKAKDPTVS
# Summary of the method: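 Endogenous transcription factor activity captured via cis-promoter reporter units transfected into HepG2; treatment lasted 24 h. Fluorescence intensity of reporter fragments analysed with bidirectional curve fitting, DMSO baseline.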
# [6] = biological target: Paired box protein Pax-6 (Homo sapiens) (UniProt P26367); experiment: ATG_Pax6_CIS: Attagene CIS-FACTORIAL HepG2 Assay for human Paired Box 6 (PAX6) (AID 2282956); conditions: HepG2 CIS-FACTORIAL PAX6 reporter transcription, RNA readout; actives raise or lower the signal
# Sequence of Paired box protein Pax-6 (Homo sapiens) (P26367 whole entry, looked up): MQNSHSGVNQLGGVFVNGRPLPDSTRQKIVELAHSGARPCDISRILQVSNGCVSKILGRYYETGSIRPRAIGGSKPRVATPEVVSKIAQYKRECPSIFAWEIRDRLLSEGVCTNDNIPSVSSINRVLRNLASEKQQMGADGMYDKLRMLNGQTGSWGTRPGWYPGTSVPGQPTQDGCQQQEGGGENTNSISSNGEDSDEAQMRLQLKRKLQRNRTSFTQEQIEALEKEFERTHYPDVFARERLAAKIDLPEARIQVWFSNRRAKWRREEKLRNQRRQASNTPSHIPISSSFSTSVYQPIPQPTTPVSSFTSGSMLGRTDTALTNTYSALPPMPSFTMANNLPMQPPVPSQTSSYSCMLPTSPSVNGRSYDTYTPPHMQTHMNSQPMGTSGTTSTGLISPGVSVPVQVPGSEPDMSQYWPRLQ
# Summary of the method: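 HepG2 cells transiently transfected with multiplexed cis-promoter reporter units (endogenous TF activity) were dosed for 24 h. Reporter mRNA was quantified by RT-PCR, 6-FAM labeling, HpaI digestion and capillary electrophoresis; bidirectional fitting versus DMSO baseline.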
# [7] = ATG_RORE_CIS: Attagene CIS-FACTORIAL HepG2 Assay for human RAR-related Orphan Receptor Element (RORE) (AID 2282959); conditions: HepG2 Attagene cis-factorial RORE reporter, mRNA; actives raise or lower the signal
# Summary of the method: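 Readout: fluorescent reporter mRNA by RT-PCR plus capillary electrophoresis, 24 h after dosing transfected HepG2 cells. Endogenous transcription factor activity on a cis promoter element is measured. Gain or loss of signal fitted against DMSO.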
# [8] = ATG_TA_CIS: Attagene CIS-FACTORIAL HepG2 Assay for human TA Basal Promoter (AID 2282964); conditions: HepG2 Attagene CIS-factorial TA basal promoter reporter; actives raise or lower the signal
# Summary of the method: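 Fluorescence from labelled RT-PCR reporter fragments, separated by capillary electrophoresis, gives the signal. Cells: HepG2 transiently carrying multiple reporter units, 24 h chemical dosing. Gain or loss relative to DMSO.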
# [9] = ATG_TAL_CIS: Attagene CIS-FACTORIAL HepG2 Assay for human TAL Basal Promoter (AID 2282966); conditions: HepG2 Attagene cis-factorial TAL promoter reporter; actives raise or lower the signal;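 also: background control endpoint measuring basal TAL promoter reporter mRNA not a specific factor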
# Summary of the method: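 Steps: transfect HepG2 with multiple reporter transcription units; dose 24 h; isolate RNA, reverse-transcribe, PCR-amplify, label with 6-FAM, digest with HpaI; resolve by capillary electrophoresis. Bidirectional fitting against DMSO baseline.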
# [10] = ATG_TGFb_CIS: Attagene CIS-FACTORIAL HepG2 Assay for human Transforming Growth Factor (TGF) (AID 2282967); conditions: HepG2 Attagene CIS TGFb reporter, mRNA transcription; actives raise or lower the signal
# Summary of the method: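 Bidirectional fitting relative to DMSO gave the endpoint. Underlying data: reporter mRNA from HepG2 cells carrying transiently transfected cis-regulated reporter constructs, harvested 24 h after dosing and analyzed by RT-PCR and capillary electrophoresis.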
# [11] = ATG_VDRE_CIS: Attagene CIS-FACTORIAL HepG2 Assay for human Vitamin D Receptor Element (VDRE) (AID 2282968); conditions: HepG2 VDRE cis-reporter transcription, actives raise or lower the signal
# Summary of the method: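 Reporter mRNA induction, quantified by capillary electrophoresis of fluorescently labelled RT-PCR products, was read 24 h after dosing HepG2 cells carrying transiently transfected cis-regulated reporter units; gain or loss relative to DMSO.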
# [12] = biological target: Transcriptional activator Myb (Homo sapiens) (UniProt P10242); experiment: ATG_Myb_CIS: Attagene CIS-FACTORIAL HepG2 Assay for human Myeloblastosis (Myb) Proto-Oncogene Transcription Factor (AID 2282986); conditions: HepG2 Attagene CIS-FACTORIAL Myb reporter transcription; actives raise or lower the signal
# Sequence of Transcriptional activator Myb (Homo sapiens) (P10242 whole entry, looked up): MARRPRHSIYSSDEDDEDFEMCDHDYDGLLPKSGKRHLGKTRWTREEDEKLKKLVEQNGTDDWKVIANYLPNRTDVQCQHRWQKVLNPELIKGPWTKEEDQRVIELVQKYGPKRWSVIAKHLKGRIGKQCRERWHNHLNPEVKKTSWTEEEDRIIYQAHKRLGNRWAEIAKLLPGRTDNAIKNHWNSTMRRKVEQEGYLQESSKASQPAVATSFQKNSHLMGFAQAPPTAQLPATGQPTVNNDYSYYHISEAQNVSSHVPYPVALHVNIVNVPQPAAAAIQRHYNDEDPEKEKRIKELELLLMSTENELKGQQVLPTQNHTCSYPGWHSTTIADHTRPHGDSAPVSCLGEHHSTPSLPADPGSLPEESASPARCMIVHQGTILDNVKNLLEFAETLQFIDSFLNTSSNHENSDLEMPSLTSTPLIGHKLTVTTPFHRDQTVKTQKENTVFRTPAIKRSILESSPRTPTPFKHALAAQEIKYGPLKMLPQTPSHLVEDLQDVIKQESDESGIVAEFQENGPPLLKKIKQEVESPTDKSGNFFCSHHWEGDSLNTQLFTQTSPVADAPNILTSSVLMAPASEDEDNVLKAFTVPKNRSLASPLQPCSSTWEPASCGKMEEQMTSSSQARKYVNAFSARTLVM
# Summary of the method: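 HepG2, transient MRTU transfection (cis-element promoters, endogenous TF activity), 24 h compound exposure. Readout: reporter mRNA via RT-PCR, 6-FAM labeling, HpaI digest, capillary electrophoresis. Gain/loss fit vs DMSO.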
# [13] = biological target: Nuclear respiratory factor 1 (Homo sapiens) (UniProt Q16656); experiment: ATG_NRF1_CIS: Attagene CIS-FACTORIAL HepG2 Assay for human Nuclear Respiratory Factor 1 (NRF1) Orphan Gene (AID 2282987); conditions: HepG2 NRF1 cis-element reporter, Attagene multiplex; actives raise or lower the signal
# Sequence of Nuclear respiratory factor 1 (Homo sapiens) (Q16656 whole entry, looked up): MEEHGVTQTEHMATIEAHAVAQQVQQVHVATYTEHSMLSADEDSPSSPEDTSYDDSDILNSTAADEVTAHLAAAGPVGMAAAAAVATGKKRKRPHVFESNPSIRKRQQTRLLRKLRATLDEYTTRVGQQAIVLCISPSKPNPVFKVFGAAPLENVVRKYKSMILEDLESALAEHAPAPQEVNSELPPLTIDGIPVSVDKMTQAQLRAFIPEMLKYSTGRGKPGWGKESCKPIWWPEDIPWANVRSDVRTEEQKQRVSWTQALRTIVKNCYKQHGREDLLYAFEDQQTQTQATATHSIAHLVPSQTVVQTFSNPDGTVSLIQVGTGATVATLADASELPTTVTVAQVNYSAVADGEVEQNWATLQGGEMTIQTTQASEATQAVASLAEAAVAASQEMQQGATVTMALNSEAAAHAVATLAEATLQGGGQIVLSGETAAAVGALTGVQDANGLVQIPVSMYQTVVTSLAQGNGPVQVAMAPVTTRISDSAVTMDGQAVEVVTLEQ
# Summary of the method: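 Endogenous NRF1-driven reporter transcription measured in transiently transfected human HepG2 liver cells. Readout: reporter mRNA by RT-PCR and capillary electrophoresis with fluorescence detection, 24 h post-dosing. Gain or loss of signal fitted relative to DMSO baseline.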
# [14] = ATG_NFI_CIS: Attagene CIS-FACTORIAL HepG2 Assay for human Nuclear Factor I (NFI) (AID 2282989); conditions: HepG2 cis-regulatory reporter, NFI response element transcription; actives raise or lower the signal
# Summary of the method: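 Cells: human liver HepG2, transiently transfected with promoter-regulated reporter transcription units. Exposure 24 h. Detection: fluorescent RT-PCR products separated by capillary electrophoresis, normalised to DMSO negative control.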
# [15] = ATG_NF_kB_CIS: Attagene CIS-FACTORIAL HepG2 Assay for human Nuclear Factor Kappa B (NF-kB) (AID 2282991); conditions: HepG2 Attagene cis-factorial NF-kB reporter mRNA; actives raise or lower the signal
# Summary of the method: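 Read-out: reporter transcript levels quantified by RT-PCR plus capillary electrophoresis of 6-FAM-labelled, HpaI-cut fragments. Transfected HepG2 cells, 24 h compound exposure, endogenous NF-kB-driven cis element; gain or loss scored versus DMSO.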
# [16] = ATG_NRF2_ARE_CIS: Attagene CIS-FACTORIAL HepG2 Assay for human Nuclear Factor Erythroid 2 Related Factor 2 (NFR2) response to Antioxidant Response Elements (ARE) (AID 2282992); conditions: HepG2 Attagene ARE/NRF2 reporter, transcription factor activity; actives raise or lower the signal
# Summary of the method: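 HepG2 cells transiently transfected with multiplexed cis-regulated reporter transcription units measure endogenous transcription factor activity. Reporter mRNA at 24 h is quantified by RT-PCR, fluorescent labelling and capillary electrophoresis, with bidirectional fitting relative to DMSO.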
# [17] = biological target: Cellular tumor antigen p53 (Homo sapiens) (UniProt P04637); experiment: ATG_p53_CIS: Attagene CIS-FACTORIAL HepG2 Assay for human p53 Transcription Factor (AID 2282994); conditions: HepG2 p53 cis-element reporter, Attagene mRNA; actives raise or lower the signal
# Sequence of Cellular tumor antigen p53 (Homo sapiens) (P04637 whole entry, looked up): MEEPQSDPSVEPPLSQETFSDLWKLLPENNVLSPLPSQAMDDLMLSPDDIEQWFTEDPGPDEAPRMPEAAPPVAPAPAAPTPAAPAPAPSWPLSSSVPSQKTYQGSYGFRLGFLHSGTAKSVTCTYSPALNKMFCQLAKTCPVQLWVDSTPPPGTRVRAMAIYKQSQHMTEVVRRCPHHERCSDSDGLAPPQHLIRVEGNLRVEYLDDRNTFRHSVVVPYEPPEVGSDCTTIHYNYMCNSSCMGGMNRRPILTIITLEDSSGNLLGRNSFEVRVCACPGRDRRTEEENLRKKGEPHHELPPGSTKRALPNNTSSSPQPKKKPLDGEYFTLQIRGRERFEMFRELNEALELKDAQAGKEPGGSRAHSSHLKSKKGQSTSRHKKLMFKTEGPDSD
# Summary of the method: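 HepG2 cells transiently transfected with multiplexed cis-regulated reporter transcription units read endogenous TF activity. After 24 h compound exposure, reporter mRNA was quantified by RT-PCR, fluorescent labelling, HpaI digestion and capillary electrophoresis; bidirectional fits versus DMSO baseline.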
# [18] = ATG_M_32_TRANS: Attagene TRANS-FACTORIAL HepG2 Assay for M32 Transcription Factor (Internal Marker) (AID 2282984; active = hit-call score of the fitted dose curve at least 0.9, where 1 is the maximum;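 also: transcript level of a background control reporter unit measured by RT-PCR and capillary electrophoresis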); conditions: HepG2 Attagene TRANS M32 internal marker reporter
# Summary of the method: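 Measures reporter mRNA induction in human HepG2 liver cells after 24 h chemical treatment. Transcripts from transiently transfected GAL4-UAS reporter units are amplified, fluorescently labelled and sized by capillary electrophoresis; gain of signal relative to DMSO.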
# [19] = ATG_Oct_MLP_CIS: Attagene CIS-FACTORIAL HepG2 Assay for human Octamer-Binding Transcription Factor (Oct) (AID 2282993); conditions: HepG2 Attagene cis-factorial Oct reporter, mRNA; actives raise or lower the signal
# Summary of the method: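 HepG2, transient MRTU transfection, cis promoter elements; 24 h dosing; RT-PCR/CE fluorescence read-out of reporter mRNA; fit both directions vs DMSO.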
# [20] = biological target: Peroxisome proliferator-activated receptor gamma (Homo sapiens) (UniProt P37231); experiment: ATG_PPARg_TRANS: Attagene TRANS-FACTORIAL HepG2 Assay for human Peroxisome Proliferator-activated Receptor-gamma (PPARg) (AID 2283007; active = hit-call score of the fitted dose curve at least 0.9, where 1 is the maximum)
# Sequence of Peroxisome proliferator-activated receptor gamma (Homo sapiens) (P37231 whole entry, looked up, the tested form may be a part): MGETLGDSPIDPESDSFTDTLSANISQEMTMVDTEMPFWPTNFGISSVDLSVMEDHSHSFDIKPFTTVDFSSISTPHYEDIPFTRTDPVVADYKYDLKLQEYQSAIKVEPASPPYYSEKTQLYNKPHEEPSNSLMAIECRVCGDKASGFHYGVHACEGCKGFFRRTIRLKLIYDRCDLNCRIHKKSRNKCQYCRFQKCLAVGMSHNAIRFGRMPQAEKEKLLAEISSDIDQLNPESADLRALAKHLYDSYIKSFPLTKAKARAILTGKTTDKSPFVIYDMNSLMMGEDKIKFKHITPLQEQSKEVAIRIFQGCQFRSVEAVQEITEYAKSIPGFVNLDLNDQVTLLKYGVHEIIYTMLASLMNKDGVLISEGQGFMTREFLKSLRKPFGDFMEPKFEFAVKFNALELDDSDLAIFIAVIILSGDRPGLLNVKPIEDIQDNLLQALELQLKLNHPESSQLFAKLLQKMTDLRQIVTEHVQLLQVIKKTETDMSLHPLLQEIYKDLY
# Summary of the method: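 Read-out: reporter mRNA induction, detected by fluorescence after RT-PCR and capillary electrophoresis. Transiently transfected human HepG2 liver cells carrying a chimeric NR-Gal4 construct were dosed for 24 h; activity was fitted upward relative to DMSO.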
compound,measurement,setting,value
CNC(=O)Oc1cc(C)c(SC)c(C)c1,outcome,[1],inactive
same,outcome,[2],inactive
same,outcome,[3],inactive
same,outcome,[4],inactive
same,outcome,[5],inactive
same,outcome,[6],inactive
same,outcome,[7],inactive
same,outcome,[8],inactive
same,outcome,[9],inactive
same,outcome,[10],inactive
same,AC50,[11],51.8 µM (active)
same,outcome,[12],inactive
same,outcome,[13],inactive
same,outcome,[14],inactive
same,outcome,[15],inactive
same,outcome,[16],inactive
same,outcome,[17],inactive
Clc1ccc(-c2ccccc2)cc1,outcome,[1],inactive
same,outcome,[2],inactive
same,outcome,[3],inactive
same,outcome,[4],inactive
same,outcome,[5],inactive
same,outcome,[6],inactive
same,outcome,[7],inactive
same,outcome,[8],inactive
same,outcome,[9],inactive
same,outcome,[11],inactive
same,outcome,[18],inactive
same,outcome,[12],inactive
same,outcome,[13],inactive
same,AC50,[14],152 µM (active)
same,outcome,[15],inactive
same,AC50,[16],149 µM (active)
same,outcome,[19],inactive
same,outcome,[17],inactive
same,outcome,[20],inactive
O=C(O)c1cc[c]([Hg][Cl])cc1,outcome,[1],inactive
same,outcome,[2],inactive
same,outcome,[4],inactive
same,outcome,[5],inactive
same,outcome,[6],inactive
same,outcome,[7],inactive
same,outcome,[8],inactive
same,outcome,[9],inactive
same,outcome,[10],inactive
same,outcome,[11],inactive
same,outcome,[12],inactive
same,outcome,[13],inactive
same,AC50,[14],11.1 µM (active)
same,outcome,[15],inactive
same,AC50,[16],11.1 µM (active)
same,AC50,[19],6.74 µM (active)
same,AC50,[17],7.47 µM (active)
same,AC50,[20],44.6 µM (active)
ClCCCCCCCl,outcome,[1],inactive
same,outcome,[2],inactive
same,outcome,[3],inactive
same,outcome,[4],inactive
same,outcome,[5],inactive
same,outcome,[6],inactive
same,outcome,[7],inactive
same,outcome,[8],inactive
same,outcome,[9],inactive
same,outcome,[11],inactive
same,outcome,[18],inactive
same,outcome,[12],inactive
same,outcome,[13],inactive
same,outcome,[14],inactive
same,outcome,[15],inactive
same,outcome,[16],inactive
same,outcome,[19],inactive
CCC(C)c1cc([N+](=O)[O-])cc([N+](=O)[O-])c1OC(=O)C=C(C)C (stereo not given),outcome,[1],inactive
same,AC50,[2],151 µM (active)
same,outcome,[3],inactive
same,outcome,[4],inactive
same,AC50,[5],25.8 µM (active)
same,outcome,[7],inactive
same,AC50,[8],100 µM (active)
same,outcome,[9],inactive
same,outcome,[10],inactive
same,AC50,[11],0.86 µM (active)
same,outcome,[18],inactive
same,outcome,[12],inactive
same,outcome,[13],inactive
same,AC50,[14],25.5 µM (active)
same,outcome,[15],inactive
same,AC50,[16],3.47 µM (active)
same,AC50,[17],48.3 µM (active)
same,AC50,[20],1.05 µM (active)
C[N+](C)(C)CC(=O)O,outcome,[1],inactive
same,outcome,[2],inactive
same,outcome,[3],inactive
same,outcome,[5],inactive
same,outcome,[6],inactive
same,outcome,[7],inactive
same,outcome,[8],inactive
same,outcome,[9],inactive
same,outcome,[10],inactive
same,outcome,[18],inactive
same,outcome,[12],inactive
same,outcome,[13],inactive
same,outcome,[14],inactive
same,outcome,[16],inactive
CN(N=O)c1ccccc1,outcome,[1],inactive
same,outcome,[2],inactive
same,outcome,[3],inactive
same,outcome,[4],inactive
same,outcome,[5],inactive
same,outcome,[6],inactive
same,outcome,[7],inactive
same,outcome,[8],inactive
same,outcome,[9],inactive
same,outcome,[10],inactive
same,outcome,[11],inactive
same,outcome,[18],inactive
same,outcome,[12],inactive
same,outcome,[13],inactive
same,outcome,[14],inactive
same,outcome,[15],inactive
same,outcome,[16],inactive
same,outcome,[19],inactive
same,outcome,[20],inactive
O=c1[nH]c(Cl)c(Cl)cc1Cl,outcome,[1],inactive
same,outcome,[2],inactive
same,outcome,[3],inactive
same,AC50,[4],59.5 µM (active)
same,outcome,[5],inactive
same,outcome,[6],inactive
same,outcome,[7],inactive
same,outcome,[8],inactive
same,outcome,[9],inactive
same,outcome,[11],inactive
same,outcome,[18],inactive
same,outcome,[12],inactive
same,outcome,[13],inactive
same,outcome,[14],inactive
same,AC50,[16],76.3 µM (active)
same,outcome,[19],inactive
same,outcome,[17],inactive
same,AC50,[20],14.2 µM (active)
